Laboratory results taken from PubChem BioAssay (EPA / NIEHS).
“And” between values parts separate entries of the source, which are not always exact repeats. Equal entries are not always repeated. Records with an inconclusive call do not appear. Some structures have more than one record in an assay (separate samples or runs), and their calls can disagree. The source made the active and inactive calls. How the source made its calls: active means hit-call score of the fitted dose curve at least 0.9, where 1 is the maximum; inconclusive means response in the unintended direction; inactive means score below 0.9.

Assays:
[1] = ACEA_AR_agonist_AUC_viability: ACEA Biosciences xCELLigence Real-Time Cell Analysis on Androgen Receptor Agonism for Viability (AID 2283775);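 on AC50: viability read 80 hours after compound addition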
Method in brief: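 22Rv1 cells; impedance growth kinetics; 8-pt 1:4 dilutions from 100 uM top final, ≤0.5% DMSO; n = 2; 80 h read; AUC viability, loss-of-signal vs DMSO.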

[2] = ACEA_AR_antagonist_AUC_viability: ACEA Biosciences xCELLigence Real-Time Cell Analysis on Androgen Receptor Antagonism for Viability (AID 2283776);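 further: area under impedance growth curve at 80 h after dosing as viability; hits lower the growth signal relative to DMSO meaning cytotoxicity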
Method in brief: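 22Rv1 human prostate cancer cells were seeded on electrode plates, monitored overnight, then exposed to eight 1:4 dilutions from 100 uM final. Impedance-based growth kinetics at 80 h gave an AUC viability endpoint normalized to DMSO.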

[3] = ACEA_ER_AUC_viability: ACEA Biosciences xCELLigence Real-Time Cell Analysis on Estrogen Receptor Agonism for Viability (AID 2283782);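 further: hit means loss of impedance signal meaning reduced cell growth or viability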
Method in brief: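 Read-out: real-time electrical impedance (RT-CES) area under curve, loss of signal taken as reduced viability, normalized to DMSO baseline. T-47D cells, charcoal-stripped serum medium, compounds up to 100 uM final, continuous exposure, 80 h.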

[4] = ATG_M_06_XSP2: Attagene TRANS-FACTORIAL Multi-Species (XSP2) HepG2 Assay for M06 Transcription Factor (Internal Marker) (AID 2283811);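 further: hits are increases in signal above the DMSO baseline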
Method in brief: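 Readout: fluorescent reporter-mRNA peaks by capillary electrophoresis after RT-PCR and HpaI digest, scored upward relative to DMSO. Transfected HepG2, 24 h chemical exposure, with 3 nM 6-alpha-fluorotestosterone and 1.5 nM norgestrel added.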

[5] = system: turtle Estrogen Receptor (ERa), gene 101933533; assay: ATG_trERa_XSP2: Attagene TRANS-FACTORIAL Multi-Species (XSP2) HepG2 Assay for turtle Estrogen Receptor (ERa) (AID 2283812);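 further: actives raise reporter signal above DMSO so AC50 reflects agonist activity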
Method in brief: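 Readout is reporter mRNA quantified by RT-PCR with capillary electrophoresis after 24 h compound exposure, increase relative to DMSO. Uses transiently transfected human HepG2 liver cells carrying a chimeric turtle ERa-Gal4 receptor driving GAL4-UAS reporters.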

[6] = biological target: Estrogen receptor beta (Homo sapiens) (UniProt Q92731); assay: ATG_hERb_XSP2: Attagene TRANS-FACTORIAL Multi-Species (XSP2) HepG2 Assay for human Estrogen Receptor (ERb) (AID 2283813);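 further: actives raise reporter mRNA above DMSO so AC50 reflects agonist induction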
Method in brief: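 Transient TRANS reporter system in HepG2: after 24 h of chemical, RNA is reverse-transcribed, reporter cDNA amplified, FAM-labelled and sized by capillary electrophoresis. Induction of the human ERb-Gal4 reporter is measured relative to DMSO.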

[7] = biological target: zebrafish Estrogen Receptor (ER1), esr1 (gene 259252) (UniProt P57717); assay: ATG_zfER1_XSP2: Attagene TRANS-FACTORIAL Multi-Species (XSP2) HepG2 Assay for zebrafish Estrogen Receptor (ER1) (AID 2283816)
Method in brief: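 After 24 h compound exposure, RNA from transfected HepG2 cells was reverse-transcribed and reporter transcripts resolved by capillary electrophoresis. The TRANS format reads exogenous zebrafish ER1-Gal4 chimera activity on GAL4-UAS elements; gain of signal against DMSO.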

[8] = biological target: chicken Estrogen Receptor (ERa), ESR1 (gene 396099) (UniProt P06212); assay: ATG_chERa_XSP2: Attagene TRANS-FACTORIAL Multi-Species (XSP2) HepG2 Assay for chicken Estrogen Receptor (ERa) (AID 2283817);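 further: actives raise reporter signal above DMSO so AC50 reflects ER activation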
Method in brief: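 Readout: fluorescent reporter-transcript fragments resolved by capillary electrophoresis after RT-PCR and HpaI cut. Chicken ERa-Gal4 fusion in transiently transfected HepG2, dosed for 24 h; activity taken as increase over DMSO baseline.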

[9] = system: zebrafish Estrogen Receptor (ER2a), gene 317734; assay: ATG_zfER2a_XSP2: Attagene TRANS-FACTORIAL Multi-Species (XSP2) HepG2 Assay for zebrafish Estrogen Receptor (ER2a) (AID 2283818);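 further: hits raise reporter mRNA so AC50 reflects activation of zebrafish ER2a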
Method in brief: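 Multiplexed trans-reporter readout: RT-PCR then capillary electrophoresis of reporter transcripts after 24 h compound treatment. Human HepG2 carries transfected zebrafish ER2a-Gal4 chimera; 3 nM 6-alpha-fluorotestosterone plus 1.5 nM norgestrel present. Induction scored against DMSO.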

[10] = system: frog Estrogen Receptor (ER), gene 398734; assay: ATG_frER1_XSP2: Attagene TRANS-FACTORIAL Multi-Species (XSP2) HepG2 Assay for frog Estrogen Receptor (ER) (AID 2283821);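 further: hits raise reporter mRNA above DMSO baseline so potency means agonist or activator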
Method in brief: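 Reporter mRNA induction, detected as fluorescence after RT-PCR and capillary electrophoresis, is the endpoint; activity is fitted upward against DMSO. Cells are human liver HepG2 carrying transfected NR-Gal4 chimeras with GAL4-UAS-driven reporters, harvested 24 h post-dosing.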

AR (gene 367) [11] = biological target: AR (gene 367) (UniProt P10275); assay: ACEA_AR_antagonist_80hr: ACEA Biosciences xCELLigence Real-Time Cell Analysis on Androgen Receptor Antagonism for Proliferation (AID 2283787);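 further: hits lower the impedance growth signal relative to DMSO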
Method in brief: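 Measures real-time proliferation of 22Rv1 prostate cancer cells by electrode impedance at 80 hours after dosing. Test articles ran at eight concentrations (1:4 steps, top 100 uM final) in biological duplicate.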

[12] = biological target: Luciferin 4-monooxygenase (Photinus pyralis) (UniProt P08659); assay: CCTE_Simmons_QuantiLum_inhib_2: CCTE's Firefly Luciferase Inhibition Assay, Simmons Lab (AID 2283767);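 on AC50: potency for inhibitors that lower luciferase luminescence relative to DMSO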
Method in brief: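 First, 5 ng purified luciferase in phosphate buffer with BSA is dispensed per well. Next, test chemicals (5 nM to 87.5 uM final, 0.5% DMSO) are added and incubated 30 min at 37C in darkness. Finally, luciferin reagent is injected and luminescence read kinetically.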

AR (gene 367) [13] = biological target: AR (gene 367) (UniProt P10275); assay: ACEA_AR_agonist_80hr: ACEA Biosciences xCELLigence Real-Time Cell Analysis on Androgen Receptor Agonism for Proliferation (AID 2283783);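 further: hits increase impedance growth signal above DMSO baseline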
Method in brief: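 Impedance (RT-CES) growth signal at 80 h post-dose; 22Rv1 cells, 8-pt 1:4 series, top 100 uM final, DMSO ≤0.5%; duplicate plates; gain-of-signal fit relative to DMSO baseline.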

[14] = biological target: GAL4 Transcription Factor (Internal Marker), GAL4 (gene 855828) (UniProt P04386); assay: ATG_GAL4_XSP2: Attagene TRANS-FACTORIAL Multi-Species (XSP2) HepG2 Assay for GAL4 Transcription Factor (Internal Marker) (AID 2283814);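 further: GAL4 reporter mRNA background control in MRTU transfected cells not a receptor target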
Method in brief: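 Background-control readout: gain-of-signal fitted against DMSO. After 24 h exposure of transfected HepG2 (MRTU, GAL4-UAS reporters; 3 nM 6-alpha-fluorotestosterone, 1.5 nM norgestrel present), transcripts quantified by RT-PCR and capillary electrophoresis fluorescence.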

[15] = system: turtle Androgen Receptor (AR), gene 101947425; assay: ATG_trAR_XSP2: Attagene TRANS-FACTORIAL Multi-Species (XSP2) HepG2 Assay for turtle Androgen Receptor (AR) (AID 2283815)
Method in brief: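 Reporter transcripts were quantified via RT-PCR and capillary electrophoresis and fitted upward against DMSO. Transiently transfected human HepG2 cells carrying NR-Gal4 chimeras were exposed 24 h, with 3 nM 6-alpha-fluorotestosterone plus 1.5 nM norgestrel added.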

[16] = system: chicken Androgen Receptor (AR), gene 422165; assay: ATG_chAR_XSP2: Attagene TRANS-FACTORIAL Multi-Species (XSP2) HepG2 Assay for chicken Androgen Receptor (AR) (AID 2283819);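 further: hits raise reporter mRNA above DMSO so potency is for activation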
Method in brief: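 Readout is reporter mRNA induction via RT-PCR/capillary electrophoresis after 24 h chemical exposure, positive direction relative to DMSO. Transiently transfected HepG2 express chimeric chicken AR–GAL4; AR stimulated by 3 nM 6-alpha-fluorotestosterone and 1.5 nM norgestrel.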

[17] = STM_H9_NormalizedViability: Cytotoxicity Assessment at 120 hours in the Stemina devTOX quickPredict H9 human embryonic stem cell (hESC)-based Assay (AID 2283784)
Method in brief: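 Viability of the cell layer was taken from live-cell protease cleavage of a fluorogenic substrate after compound exposure of undifferentiated H9 stem cells, with replenishment each 24h. Fluorescence was normalized to vehicle (0.1% DMSO).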

[18] = ArunA_NOG_NeuritesPerNeuron: ArunA Biomedical's Neurite Outgrowth (NOG) Assay for Neurites Per Neuron (AID 2283758)
Method in brief: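 Differentiated human H9-derived neurons exposed to chemicals for 48 h from seeding, then stained with Hoechst and βIII-tubulin/DyLight 488. Automated imaging counted neurites (processes >10 um) per valid neuron; loss of signal versus DMSO scored.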

[19] = ArunA_NOG_BranchPointsPerNeurite: ArunA Biomedical's Neurite Outgrowth (NOG) Assay for Branch Points Per Neurite (AID 2283759)
Method in brief: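 Automated image analysis traced neurites (processes >10 um) from valid cell bodies after Hoechst and βIII-tubulin staining. hNN cells from H9 embryonic stem cells, 48 h exposure. Fitted bidirectionally against DMSO.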

[20] = ATG_M_19_XSP2: Attagene TRANS-FACTORIAL Multi-Species (XSP2) HepG2 Assay for M32 Transcription Factor (Internal Marker) (AID 2283822)
Method in brief: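 Internal background marker in a multi-species nuclear receptor TRANS panel: transfected HepG2 cells exposed 24 h, with 3 nM 6-alpha-fluorotestosterone and 1.5 nM norgestrel present. Readout is RT-PCR of reporter transcripts resolved by capillary electrophoresis, gain-of-signal versus DMSO.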

Measured: AC50

Luciferin 4-monooxygenase (Photinus pyralis), sequence (P08659 whole entry, looked up): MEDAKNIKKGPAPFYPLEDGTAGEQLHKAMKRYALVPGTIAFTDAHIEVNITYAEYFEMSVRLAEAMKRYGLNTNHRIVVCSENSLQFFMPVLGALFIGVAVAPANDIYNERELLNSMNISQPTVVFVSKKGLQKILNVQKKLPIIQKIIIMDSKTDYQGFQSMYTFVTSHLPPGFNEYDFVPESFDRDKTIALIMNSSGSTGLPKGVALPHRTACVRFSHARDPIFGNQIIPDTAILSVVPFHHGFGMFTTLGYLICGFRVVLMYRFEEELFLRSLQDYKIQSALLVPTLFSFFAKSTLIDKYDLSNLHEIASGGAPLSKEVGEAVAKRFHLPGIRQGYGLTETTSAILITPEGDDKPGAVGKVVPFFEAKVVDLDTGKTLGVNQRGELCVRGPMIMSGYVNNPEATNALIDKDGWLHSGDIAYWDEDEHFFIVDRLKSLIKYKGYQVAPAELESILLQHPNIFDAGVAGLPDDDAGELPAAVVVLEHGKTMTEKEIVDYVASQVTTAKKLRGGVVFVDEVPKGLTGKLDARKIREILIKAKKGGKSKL
AR (gene 367), sequence (P10275 whole entry, looked up): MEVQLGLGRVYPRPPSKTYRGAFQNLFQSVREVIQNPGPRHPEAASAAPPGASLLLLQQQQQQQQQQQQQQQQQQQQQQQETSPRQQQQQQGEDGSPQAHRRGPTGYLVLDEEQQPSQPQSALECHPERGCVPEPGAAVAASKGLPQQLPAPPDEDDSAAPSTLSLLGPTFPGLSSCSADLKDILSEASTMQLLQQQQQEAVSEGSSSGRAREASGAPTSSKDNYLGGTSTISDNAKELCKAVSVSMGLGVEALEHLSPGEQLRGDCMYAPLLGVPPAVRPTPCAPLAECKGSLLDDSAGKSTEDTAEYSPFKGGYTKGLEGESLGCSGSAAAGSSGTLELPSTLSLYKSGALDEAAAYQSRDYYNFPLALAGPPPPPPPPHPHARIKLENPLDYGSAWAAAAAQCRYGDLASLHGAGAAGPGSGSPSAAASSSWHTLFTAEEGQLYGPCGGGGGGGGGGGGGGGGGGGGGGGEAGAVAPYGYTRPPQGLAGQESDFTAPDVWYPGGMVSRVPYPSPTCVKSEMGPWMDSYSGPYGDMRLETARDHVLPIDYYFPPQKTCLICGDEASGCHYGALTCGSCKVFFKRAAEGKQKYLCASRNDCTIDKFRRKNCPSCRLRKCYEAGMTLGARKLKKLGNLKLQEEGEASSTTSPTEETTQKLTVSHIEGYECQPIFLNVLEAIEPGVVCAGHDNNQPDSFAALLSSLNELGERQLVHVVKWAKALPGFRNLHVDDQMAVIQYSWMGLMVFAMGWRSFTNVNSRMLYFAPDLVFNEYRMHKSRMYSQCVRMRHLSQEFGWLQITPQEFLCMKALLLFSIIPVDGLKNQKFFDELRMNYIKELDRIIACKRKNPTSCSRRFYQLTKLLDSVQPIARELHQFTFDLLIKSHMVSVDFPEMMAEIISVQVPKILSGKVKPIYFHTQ
Estrogen receptor beta (Homo sapiens), sequence (Q92731 whole entry, looked up, the tested form may be a part): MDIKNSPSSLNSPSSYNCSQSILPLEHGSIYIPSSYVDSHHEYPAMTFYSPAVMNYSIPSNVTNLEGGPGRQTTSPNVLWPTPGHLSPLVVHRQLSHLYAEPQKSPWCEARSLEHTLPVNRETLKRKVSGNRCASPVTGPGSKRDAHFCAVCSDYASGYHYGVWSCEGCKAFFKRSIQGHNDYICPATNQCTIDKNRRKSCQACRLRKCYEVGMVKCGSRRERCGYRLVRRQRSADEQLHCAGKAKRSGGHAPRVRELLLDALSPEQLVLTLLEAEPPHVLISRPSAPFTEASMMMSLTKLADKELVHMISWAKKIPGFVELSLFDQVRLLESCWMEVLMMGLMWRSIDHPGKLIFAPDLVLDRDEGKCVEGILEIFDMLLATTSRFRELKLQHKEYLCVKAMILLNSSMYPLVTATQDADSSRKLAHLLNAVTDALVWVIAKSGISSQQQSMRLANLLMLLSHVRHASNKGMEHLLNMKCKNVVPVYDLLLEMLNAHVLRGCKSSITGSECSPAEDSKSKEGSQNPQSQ
zebrafish Estrogen Receptor (ER1), esr1 (gene 259252), sequence (P57717 whole entry, looked up, the tested form may be a part): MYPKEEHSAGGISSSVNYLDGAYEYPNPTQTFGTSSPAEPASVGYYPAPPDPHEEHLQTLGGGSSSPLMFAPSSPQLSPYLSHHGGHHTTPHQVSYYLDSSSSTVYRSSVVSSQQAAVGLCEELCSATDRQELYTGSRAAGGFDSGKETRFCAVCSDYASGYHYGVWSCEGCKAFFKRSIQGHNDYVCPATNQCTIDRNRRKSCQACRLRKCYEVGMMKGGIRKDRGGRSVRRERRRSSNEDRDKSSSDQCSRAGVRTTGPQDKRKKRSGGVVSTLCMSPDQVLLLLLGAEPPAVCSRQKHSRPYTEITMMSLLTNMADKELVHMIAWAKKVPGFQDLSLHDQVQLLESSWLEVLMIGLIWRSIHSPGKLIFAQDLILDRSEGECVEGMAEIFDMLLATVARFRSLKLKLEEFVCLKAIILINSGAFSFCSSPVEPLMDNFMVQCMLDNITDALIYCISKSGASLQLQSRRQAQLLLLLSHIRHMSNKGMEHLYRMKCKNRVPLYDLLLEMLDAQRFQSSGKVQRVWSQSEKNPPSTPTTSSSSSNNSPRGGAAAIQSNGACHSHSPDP
chicken Estrogen Receptor (ERa), ESR1 (gene 396099), sequence (P06212 whole entry, looked up, the tested form may be a part): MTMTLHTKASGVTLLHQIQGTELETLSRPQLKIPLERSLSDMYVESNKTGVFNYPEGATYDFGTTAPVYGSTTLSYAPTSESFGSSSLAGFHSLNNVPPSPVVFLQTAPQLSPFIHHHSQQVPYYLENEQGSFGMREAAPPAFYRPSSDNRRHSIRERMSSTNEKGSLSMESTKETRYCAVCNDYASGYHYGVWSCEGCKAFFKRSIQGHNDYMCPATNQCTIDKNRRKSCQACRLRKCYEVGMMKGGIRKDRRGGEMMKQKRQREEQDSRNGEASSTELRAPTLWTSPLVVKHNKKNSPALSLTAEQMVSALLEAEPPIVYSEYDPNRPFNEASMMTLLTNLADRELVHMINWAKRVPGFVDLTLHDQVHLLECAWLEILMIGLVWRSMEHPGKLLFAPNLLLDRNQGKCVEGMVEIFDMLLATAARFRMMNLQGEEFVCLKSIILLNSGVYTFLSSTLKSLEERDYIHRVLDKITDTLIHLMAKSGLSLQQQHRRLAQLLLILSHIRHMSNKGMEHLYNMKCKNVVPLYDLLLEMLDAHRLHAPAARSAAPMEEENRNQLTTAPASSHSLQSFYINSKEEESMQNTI
GAL4 Transcription Factor (Internal Marker), GAL4 (gene 855828), sequence (P04386 whole entry, looked up, the tested form may be a part): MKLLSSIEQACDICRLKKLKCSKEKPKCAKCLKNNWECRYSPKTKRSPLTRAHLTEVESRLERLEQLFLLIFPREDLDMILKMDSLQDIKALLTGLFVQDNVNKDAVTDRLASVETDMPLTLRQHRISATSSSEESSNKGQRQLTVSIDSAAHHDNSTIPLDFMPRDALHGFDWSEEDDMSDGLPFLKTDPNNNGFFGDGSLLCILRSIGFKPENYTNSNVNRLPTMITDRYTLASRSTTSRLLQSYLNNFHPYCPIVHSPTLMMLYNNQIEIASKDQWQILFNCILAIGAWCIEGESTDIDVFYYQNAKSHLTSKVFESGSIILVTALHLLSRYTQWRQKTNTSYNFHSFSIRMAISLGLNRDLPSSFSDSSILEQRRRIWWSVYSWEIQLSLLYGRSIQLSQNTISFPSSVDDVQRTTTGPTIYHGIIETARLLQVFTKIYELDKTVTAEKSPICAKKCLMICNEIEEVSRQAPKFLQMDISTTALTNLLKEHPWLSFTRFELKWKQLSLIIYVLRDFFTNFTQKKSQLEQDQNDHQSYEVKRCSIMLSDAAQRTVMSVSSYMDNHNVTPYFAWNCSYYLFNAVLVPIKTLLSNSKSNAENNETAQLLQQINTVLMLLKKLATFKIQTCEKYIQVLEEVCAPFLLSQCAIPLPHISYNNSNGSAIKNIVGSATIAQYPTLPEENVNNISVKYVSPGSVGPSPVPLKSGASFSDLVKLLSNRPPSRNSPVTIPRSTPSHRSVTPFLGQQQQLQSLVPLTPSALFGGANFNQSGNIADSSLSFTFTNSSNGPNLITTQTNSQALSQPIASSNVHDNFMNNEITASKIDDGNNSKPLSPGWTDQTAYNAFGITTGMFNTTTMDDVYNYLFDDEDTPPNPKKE

CCN(CCO)CCO
inactive: [1] | [2] | [3]

CC(O)(CS(=O)(=O)c1ccc(F)cc1)C(=O)Nc1ccc(C#N)c(C(F)(F)F)c1 (stereo unspecified)
inactive: [1] | [3] | [4] | [5] | [6] | [7] | [8] | [9] | [10]
active: [1] 44 µM | [2] 21.4 µM and 9.65 µM

CNC(=O)O/N=C/C(C)(C)S(C)(=O)=O
inactive: [1] | [2] | [3] | AR (gene 367) [11]

O=c1nc(O)n(Cl)c(=O)n1Cl
inactive: [1] | [2] | [3]

N#Cc1cccnc1
inactive: [1] | [2] | [3]

CC(C)(C)c1ccccc1O
active: [3] 81.5 µM
inactive: [12] | [1] | [2]

CCCSP(=S)(OCC)Oc1ccc(SC)cc1 (stereo unspecified)
inactive: [12] | [1] | [3]

COC(=O)Nc1cccc(OC(=O)Nc2cccc(C)c2)c1
active: [12] 9.99 µM
inactive: [2]

N#CCC#N
inactive: [12] | [1] | [2] | [3] | AR (gene 367) [13] | AR (gene 367) [11]

CCOc1ccc(N)cc1
inactive: [12] | [3]

Clc1cccc(Cl)c1Cl
inactive: [1] | [2]

O=C(NC(=O)c1c(F)cccc1F)Nc1cc(Cl)c(OC(F)(F)C(F)C(F)(F)F)cc1Cl (stereo unspecified)
active: [1] 5.54 µM | [2] 5.68 µM | [3] 50 µM | AR (gene 367) [11] 6.32 µM

COc1ccccc1N
inactive: [12] | [1] | [2] | [3]

O=c1[nH]c(=O)n(Cl)c(=O)n1Cl
inactive: [12] | [1] | [2] | [3]

CC(=Cc1ccccc1)[N+](=O)[O-]
active: [1] 13.5 µM | [2] 6.31 µM | [3] 11.5 µM | AR (gene 367) [11] 6.33 µM

CCOCn1c(-c2ccc(Cl)cc2)c(C#N)c(Br)c1C(F)(F)F
active: [1] 6.93 µM | [2] 7.97 µM | [3] 50 µM

CCCCCCCCCCCCc1cccc(S(=O)(=O)O)c1
inactive: [12]
active: [1] 76.7 µM | [2] 75 µM | [3] 83.1 µM

Clc1cccc(Cl)c1
inactive: [1] | [2] | [3]

CCOP(=S)(OCC)O/N=C(\C#N)c1ccccc1
inactive: [1] | [4] | [6] | [14] | [15] | [7] | [9] | [16] | [10]
active: [12] 70 µM | [5] 7.97 µM and 2.27 µM | [7] 6.85 µM | [8] 6.64 µM and 5.37 µM | [9] 4.38 µM | [16] 17.8 µM

CCCCCCCCCCCCOS(=O)(=O)O
active: [1] 77.7 µM | [2] 72.1 µM | [3] 71.3 µM
inactive: [12] | [2]

CCCCCCCCCCCCN(C)C
inactive: [1] | [2] | [3]

CCOP(=S)(OCC)SCS(=O)(=O)C(C)(C)C
inactive: [12] | [3]

CN(N=O)C(N)=O
inactive: [12]

CN(C)C(=S)S
active: [17] 29.2 µM
inactive: [12] | [1] | [2]

O=C(O)C1(c2ccc3c(c2)OC[C@H](Cc2ccc(-c4ccccc4)cc2)[C@H]3O)CCCC1
inactive: [2]
active: [12] 85.2 µM | [1] 34.6 µM | [3] 78.3 µM

O=C1c2ccccc2C(=O)C1C(=O)C(c1ccccc1)c1ccc(Cl)cc1 (stereo unspecified)
active: [1] 26.7 µM | [2] 24.6 µM | [3] 33 µM | AR (gene 367) [11] 25 µM
inactive: [12] | AR (gene 367) [13]

O=C(NC(=O)c1c(F)cccc1F)Nc1ccc(Cl)cc1
inactive: [12] | [2] | [3]

Nc1ncn[nH]1
inactive: [18] | [19] | [12] | [1] | [3]

N#CS
inactive: [12] | [1] | [3]

O=C(CBr)c1ccc(O)cc1
inactive: [12] | [2] | [3]

COCCl
active: [9] 34.8 µM | [10] 19.8 µM
inactive: [1] | [2] | [3] | AR (gene 367) [11] | [5] | [6] | [15] | [7] | [8] | [9] | [16] | [10] | [20]

OCCCCO
inactive: [1]

CCC[CH2][Sn]([Cl])([Cl])[CH2]CCC
active: [1] 4.16 µM | [2] 3.75 µM | [3] 1.09 µM

O=C(CCl)Nc1ccccc1
inactive: [12] | AR (gene 367) [13]
active: [1] 24.5 µM | [2] 12.7 µM | [3] 10.8 µM | AR (gene 367) [11] 16.6 µM

COc1ccc(N)cc1
inactive: [12] | [1] | [2] | [3]
active: [3] 52 µM

COc1nn(C(=O)NS(=O)(=O)c2ccccc2OC(F)(F)F)c(=O)n1C
inactive: [1] | [2] | [3]
